Experimental findings from PubChem BioAssay (NCI) are described below.

Compounds without any hit were thinned out: in the full panel of roughly 83,000, 20% have a hit.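 Interpretation: 100, growth as untreated; towards 0, rising growth inhibition; 0, no net growth; 0 to -100, cell death. Compounds scoring below 10 were considered active.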 Activity calls are given as the source filed them.

This assay relates to OVCAR-5 ovarian. The experiment in a line: NCI-60 one-dose screen, 48 h (100 = growth as untreated, 0 = no growth, -100 = all killed). The settings on record: 10 µM unless noted. The method, then: Growth inhibition of the OVCAR-5 human tumor cell line is measured as a screen for anti-cancer activity. Cells are grown in 96 well plates and exposed to the test compound for 48 hours. Compounds are tested at a single concentration, which is 10^-5 M for most compounds. The reported endpoint is percent growth (GI% or GIPRCNT), where numbers from 0 - 100% represent growth inhibition, and numbers from -100% - 0 represent cell death. For example, a value of 40 represents 60% growth inhibition. A value of 0 means no net growth occurred over the course of the experiment. A value of -40 indicates 40% of cells at the beginning of the experiment died by the end of the experiment. A value of -100 means all cells are dead at the end of the experiment.
NCI-60 Human Tumor Cell Lines Screen was performed using the standard one-dose NCI protocol, which is described in more detail at https://dtp.cancer.gov/discovery_development/nci-60/default.htm.
Compounds with GIPRCNT values below 10 were considered active. Activity score was based on GIPRCNT using the following formula: […]
Score is 0 for GIPRCNT values of 100 or above, 50 for GIPRCNT values of 0, and 100 for GIPRCNT values of -100.
As for `NC(=O)c1ccc[n+](CC(=O)N2CCN(c3cc4c(cc3F)c(=O)c(C(=O)O)cn4C3CC3)CC2)c1`, the growth was 114% (inactive).

Regarding `CC(=O)Nc1ccc(S(=O)(=O)NC2CCCCC2)cc1`, the growth is 93.9% (inactive). Then `COc1ccc(/C=C/c2n[nH]c3ccc(N4CCOC4=O)cc23)cc1`, with 14.1% (inactive); and `CCOC(=O)c1c(C)nc2c(c1N)C(=O)C(=O)N2Cc1ccc(C(F)(F)F)cc1`, with 91.7% (inactive).

As for `c1ccc2c(-c3c4ccsc4cc4[nH]c5ccccc5c34)c[nH]c2c1`, the growth is 75.2% (inactive). To `Nc1ncc(C#Cc2cncc(NC(=O)c3cccc(C(F)(F)F)c3)c2)c2cccnc12` belongs 52.9% (inactive); to `O=C1CCCCCCCCC(O)C(O)CCCC(c2cccs2)O1` (stereo not given), 95.3% (inactive); to `C[C@@H]1CN(Cc2ccc(/C=C/c3n[nH]c4ccc5nc(-c6cn[nH]c6C(F)(F)F)c6c(c5c34)CCCC6)cc2)C[C@H](C)O1`, 19.7% (inactive). On to `COc1ccc(Cl)cc1NC(=O)c1c(NC(=O)C(F)(F)C(F)(F)F)sc2c1CCCCC2`, for which the growth is 21.6% (inactive). To `Clc1cc(Cl)cc(N2N=C(c3cccc(Nc4ccncc4)c3)CC2c2ccc3c(c2)OCO3)c1` (stereo not given) belongs 86.7% (inactive); to `COc1ccc(C2CC(c3cccc(Nc4ccncc4)c3)=NN2c2ccc(Cl)cc2)cc1` (stereo not given), 74.1% (inactive). Then `CC(C)C1C2=C(NCCN1C(=O)Cc1ccccc1)C(C)(C)N(Cc1ccccc1)C2=O` (stereo not given), with 102% (inactive); and `O=C1NC(=S)NC(=O)C1=Cc1cn(Cc2ccccn2)c2ccccc12`, with -4.45% (active). On to `CC[C@H](CC[C@@H](C)[C@H]1CC[C@H]2[C@@H]3CC=C4C[C@@H](OCCc5nn[nH]n5)CC[C@]4(C)[C@H]3CC[C@]12C)C(C)C`, for which the growth was 108% (inactive).

For the compound `COc1ccc(C(=O)/C=C/c2c(OC)cc(OC)cc2OC)c(OC)c1`, the growth was 31.5% (inactive). Then `COc1ccc2nc(N=Nc3c(O)ccc4ccccc34)sc2c1`, with 55.3% (inactive); and `C=C(C)[C@@H]1CC[C@]2(CO)CC[C@]3(C)[C@H](CC[C@@H]4[C@@]5(C)CCCNC(C)(C)[C@@H]5CC[C@]43C)[C@@H]12`, with 75% (inactive); and `CCCCCCCCOc1ccc(/C=N/Nc2cc(C)nc3ccc(Cl)cc23)cc1`, with 27.1% (inactive).

On to `Cc1n[nH]c(C)c1-c1c(C)n[nH]c1C`, for which the growth was 2.14% (active). For `Clc1ccc(N2N=C(c3cccc(Nc4ccncc4)c3)CC2c2ccc(Br)cc2)cc1` (stereo not given), the growth is 77.8% (inactive). Then `CCCCCOc1ccc(/C=N/Nc2cc(C)nc3ccc(Br)cc23)cc1`, with 106% (inactive); and `COc1cc(NCCCN(CC(C)C)CC(C)C)c2ncccc2c1`, with 114% (inactive). To `O=C(N/N=C/c1cccc(O)c1)c1ccccc1Nc1cccc(C(F)(F)F)c1` belongs 92.3% (inactive); to `Nc1c(Cl)cc([N+](=O)[O-])cc1Br`, 103% (inactive); to `CC(C)(C#N)N1CCN(c2ccccc2Cl)CC1`, 97.2% (inactive). To `Cn1c(COC(=O)NCCN2CCOCC2)nc2c(N3CCOCC3)nc(-c3ccccc3)nc21` belongs -86.6% (active). As to `CC[C@H](C)[C@@H]1NC(=O)[C@H](Cc2ccc(O)cc2)N(C)C(=O)[C@H](Cc2ccccc2)NC(=O)CN(C)C(=O)[C@@H]2CCCN2C(=O)[C@@H](Cc2ccccc2)N(C)C(=O)[C@H](CC(C)C)NC1=O`, the growth was -7.89% (active).

With `c1ccc(-c2nn(-c3ccccc3)[n+](-c3ccccc3-c3ccccc3)n2)cc1`, the growth was 37.1% (inactive). Then `CCCCCCOc1ccc(C(=N)N(CCCC)CCCC)c2ccccc12`, with -93.8% (active); and `O=C1c2ccccc2-c2c1c1c(NCCCO)nc3ccccc3c1n2Cc1ccccc1`, with 45.6% (inactive); and `CC1(C)CN(Cc2ccccc2)CCN1Cc1ccccc1`, with 103% (inactive).

As to `O=C(Nc1nc2ccc(C(=O)N3CCN(c4ccc(Cl)c(Cl)c4)CC3)cc2s1)c1ccc(NCCc2ccccc2)c([N+](=O)[O-])c1`, the growth is 91.3% (inactive). To `COc1ccc(-c2nc3sccn3c2/C=C/C(=O)c2cc(OC)c(OC)c(OC)c2)cc1` belongs 103% (inactive).

Turning to `COc1ccc(-c2nc(SC(C)C)nc(NNC(N)=O)c2C#N)cc1`, the growth was 85.6% (inactive). Take `COc1ccccc1C(C[N+](=O)[O-])c1c(-c2ccccc2)[nH]c2cc(C)ccc12` (stereo not given): the growth was 89.5% (inactive). Then `COc1ccc(-c2nc(SC)nc(N3CCOCC3)c2C#N)cc1`, with 99.7% (inactive). In the case of `O=C1C(=O)c2c(nc3ncccn23)-c2ccccc21`, the growth was -88.1% (active). Then `CCNC(=O)c1[nH]cc(-c2ccc(OC)cc2)c1-c1cc(OC)cc(OC)c1`, with 99.6% (inactive); and `CC1NC(=S)NC(=O)/C1=C/c1cc(=O)oc2c1ccc1ccccc12` (stereo not given), with 105% (inactive); and `CCOC(=O)C1CC(=O)c2cc(OC)c(OC)cc2C1` (stereo not given), with 101% (inactive).
